Consider 38 compounds from the supplement of paper PMC9897528.
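Also: conidia screened in RPMI 1640 medium under 5% CO2, growth read by spectrophotometer, medium with 0.5% DMSO serving as the untreated reference.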

In this assay the test system is Scedosporium aurantiacum CBS 136046. The experiment in a line: growth inhibition relative to DMSO control (OD600); higher = more antifungal activity, active = 80 or more; extreme values may be limits of the assay. As to conditions: 5 µM; 72 h; 37 °C.
For the compound `COc1cc(C2C3=C(CC(C)(C)CC3=O)Nc3ccccc3N2C(C)=O)ccc1OCc1ccccc1` (stereo not drawn), the growth inhibition was 0.481% (inactive). Next, `Oc1c(C(Nc2ccccn2)c2ccccc2)ccc2cccnc12` (stereo not drawn): 35.9% (inactive); `COc1ccc(C)cc1NC(=O)c1ccc(S(=O)(=O)N2CCCCC2)cc1`: 32.4% (inactive). On to `O=C(CCCC(F)(F)F)N1CCC(c2nc(-c3nccs3)no2)CC1`, for which the growth inhibition was 4.66% (inactive).

As for `CN1CCN(Cc2ccc(-c3cnc4[nH]cc(-c5ccc6[nH]ccc6c5)c4c3)cc2)CC1`, the growth inhibition is 54.5% (inactive). Next, `COC1CC2CCC(C)C(O)(O2)C(=O)C(=O)N2CCCCC2C(=O)OC(C(C)CC2CCC(OCCO)C(OC)C2)CC(=O)C(C)/C=C(\C)C(O)C(OC)C(=O)C(C)CC(C)/C=C/C=C/C=C/1C` (stereo not drawn): 10.9% (inactive); `Cc1onc(-c2ccccc2Cl)c1C(=O)N[C@@H]1C(=O)N2[C@@H]1SC(C)(C)[C@@H]2C(=O)O`: 0.0225% (inactive). On to `NC(=O)c1ccccc1NC(=O)c1ccc(C(=O)Nc2ccccc2C(N)=O)cc1`, for which the growth inhibition was 11.5% (inactive). As to `NC(=O)C(c1ccccc1)(c1ccccc1)[C@H]1CCCN(CCc2ccc3c(c2)CCO3)C1`, the growth inhibition is 13.5% (inactive). Consider `Cc1cc(Nc2ccc(F)cc2)nc(SCc2nc3ccccc3[nH]2)n1`, for which the growth inhibition is 0% (inactive). For the compound `CCC(C)NCC(O)Cn1c2ccc(Cl)cc2c2cc(Cl)ccc21` (stereo not drawn), the growth inhibition is 25% (inactive). In the case of `CC[C@@H](CO)NCCN[C@@H](CC)CO`, the growth inhibition is 11.4% (inactive). As to `Nc1nc(N)c2c(Sc3ccccc3)cccc2n1`, the growth inhibition was 18% (inactive). For the compound `O=c1[nH]cnc2c1ncn2[C@H]1CC[C@@H](CO)O1`, the growth inhibition is 10.6% (inactive).

As for `Cc1nc(-c2ccc(C3N(C)c4ccc(F)cc4C(=O)N3c3ccccc3)s2)cs1` (stereo not drawn), the growth inhibition is 15% (inactive). Then `O=C1NC(=S)N/C1=C\c1cc(Br)cc(Br)c1O`, with 12.6% (inactive). With `CC[C@H](NC(=O)[C@H](C)NC)C(=O)N1C[C@@H](O)C[C@H]1Cc1c(-c2[nH]c3cc(F)ccc3c2C[C@@H]2C[C@H](O)CN2C(=O)[C@H](CC)NC(=O)[C@H](C)NC)[nH]c2cc(F)ccc12`, the growth inhibition is 6.5% (inactive). Then `NC(=O)c1cnccn1`, with 1.73% (inactive); and `C=CCc1cc(Cc2cnc(N)nc2N)cc(OC)c1O`, with 0% (inactive). For the compound `CC(C)(C)NC(=O)[C@@H]1C[C@@H]2CCCC[C@@H]2CN1C[C@@H](O)[C@H](Cc1ccccc1)NC(=O)[C@H](CC(N)=O)NC(=O)c1ccc2ccccc2n1`, the growth inhibition is 15% (inactive). Then `COc1cc(NC(=O)CN2C(=O)NC(c3ccccc3)(c3ccccc3)C2=O)cc(OC)c1`, with 0% (inactive). Then `CC#C[C@]1(O)CC[C@H]2[C@@H]3CCC4=CC(=O)CCC4=C3[C@@H](c3ccc(N(C)C)cc3)C[C@@]21C`, with 11.4% (inactive).

As for `O=C(/C=C\n1cnc(-c2cc(C(F)(F)F)cc(C(F)(F)F)c2)n1)NNc1ccccn1`, the growth inhibition was 24.4% (inactive). On to `CCc1ccc(C2CC(C(F)(F)F)n3ncc(C(=O)NCc4ccc(OC)cc4)c3N2)cc1` (stereo not drawn), for which the growth inhibition is 34.5% (inactive). Turning to `COc1ccc(CNC(=O)C2CCN([C@H](C)c3cccc4ccccc34)CC2)cc1`, the growth inhibition was 9.67% (inactive). Then `c1ccc(-c2nnc3c4ccccc4c(N4CCNCC4)nn23)cc1`, with 23.6% (inactive); and `CCCCCCCc1[nH]c2ccccc2c(=O)c1O`, with 8.25% (inactive); and `CSc1ccc2c(c1)C(N1CCN(C)CC1)Cc1ccccc1S2` (stereo not drawn), with 46.7% (inactive). Next, `O=C(Nc1ccc(F)cc1)c1nn(-c2ccccc2)c(=O)cc1Cl`: 32.8% (inactive); `CNc1nc(=O)[nH]cc1F`: 2.45% (inactive); `CC(C)/N=c1\cc2n(-c3ccc(Cl)cc3)c3ccccc3nc-2cc1Nc1ccc(Cl)cc1`: 24.6% (inactive). Then `O=[N+]([O-])c1cn2c(n1)OC[C@@H](OCc1ccc(OC(F)(F)F)cc1)C2`, with 11.2% (inactive); and `CN(C)CC(=O)Nc1ccc2[nH]c(=O)c3ccccc3c2c1`, with 6.77% (inactive).

In the case of `O=C(NCc1ncc(C(F)(F)F)cc1Cl)c1c(Cl)cccc1Cl`, the growth inhibition was 0% (inactive). Regarding `CC(=O)Oc1ccccc1C(=O)Nc1ncc([N+](=O)[O-])s1`, the growth inhibition was 12.7% (inactive). Next, `CC(C)(C)c1cccc(-c2nc3cc(C(=N)N)ccc3[nH]2)c1O`: 17.4% (inactive); `O=C(O)COc1cccc2c1CC[C@](O)(COC(=O)N(c1ccccc1)c1ccccc1)C2`: 0.943% (inactive); `CCN(CC)CCCC(C)Nc1ccnc2cc(Cl)ccc12` (stereo not drawn): 21.6% (inactive).
